Rows were chosen to be rich in hits. Some 2.9% of all compounds tested hit in one or more screens of this group.
Hsp70 activator – transcriptional activators of Hsp70; HeLa Hsp70 promoter luciferase reporter, luminescence; scaled: vehicle 0, proteasome-inhibitor control 100%; AID 1203; activation, % at 10 µM; hit rate 0.04% among 200,000;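 active = activation above the mean across all tested compounds plus 3 SD, cutoff set per campaign, cut at about 5.5% in these data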
HSF1 inh – HSF1 inhibition. NIH3T3-HGL HSE-luciferase, MG132-induced, luminescence 8 h; hits give low values. activity change, negative = inhibition, % at 7.5 µM (by protocol). hit rate 0.77% among 300,000. AID 2098;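 active = more than half of replicate wells show activity change below -50%, luminescence cut by over half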;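 note: luciferase reports HSF-1 transcriptional activity via heat shock element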
S1P4 antagonist – antagonists of human S1P4 receptor; O95977; S1P4-expressing cells, antagonist mode, reporter read-out; inhibition, % at 4.98 µM; hit rate 0.26% among 220,000; AID 1510; in the data active = inhibition above about 29%
Target sequence (O95977 whole entry, looked up): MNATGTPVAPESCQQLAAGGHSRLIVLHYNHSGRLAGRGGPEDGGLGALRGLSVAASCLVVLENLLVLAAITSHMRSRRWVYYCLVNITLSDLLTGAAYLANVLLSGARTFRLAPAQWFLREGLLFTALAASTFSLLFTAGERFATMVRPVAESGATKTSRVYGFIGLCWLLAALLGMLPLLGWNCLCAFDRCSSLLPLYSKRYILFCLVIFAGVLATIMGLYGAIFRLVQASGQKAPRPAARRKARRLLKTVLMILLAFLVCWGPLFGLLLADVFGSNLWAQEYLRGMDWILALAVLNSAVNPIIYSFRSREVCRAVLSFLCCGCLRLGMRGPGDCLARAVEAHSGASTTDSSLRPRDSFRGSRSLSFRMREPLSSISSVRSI
S1P3 antag – antagonists of human S1P3 receptor; hit rate 0.27% among 170,000; AID 485; CHO S1P3 NFAT-BLA reporter, FRET fluorescence, antagonist mode; inhibition, % at 4.98 µM;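 active = inhibition above the plate cutoff, the mean inhibition of test wells on that plate plus 3 SD, cut at about 28% in these data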;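 note: cells challenged with S1P at its EC80 of 0.8 µM; blue over green emission ratio from cleaved BLA substrate after 4 h stimulation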
HSF1 activator – increases HSF-1 driven luciferase reporter signal. activation, % at 9 µM. NIH3T3-HGL HSF-1 luciferase reporter, MG132, 8 h; 100% = twice DMSO control signal. hit rate 1.7% among 300,000;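 active = mean replicate activation of at least 50% with a set share of replicates each reaching 50%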
S1P4 ag – activates the human S1P4 receptor | activation, % at 4.98 µM | hit rate 0.35% among 220,000 | S1P4-expressing cell line, agonist reporter assay | O95977 | AID 1509; in the data active = activation above about 11%
Each line names hits and unclear results; the compound was inactive in the other large screens.

CCCS(=O)(=O)N1CCC(C(=O)N2CCC(Cc3ccccc3)CC2)CC1	none
Oc1ccc(F)cc1-c1cc(-c2ccc3c(c2)OCCO3)n[nH]1	HSF1 activator 105.3 (no result: S1P3 antag)
O=C(Nc1ccccc1Cl)c1cc2ccccc2o/c1=N\O	HSF1 activator 72.4 (no result: Hsp70 activator, S1P4 antagonist, S1P3 antag, S1P4 ag)
CC(C)(C)S(=O)(=O)/C(C#N)=N/Nc1ccc(Cl)cc1	none
O=C(c1ccccc1)n1c(=O)cc[nH]c1=O	none (no result: Hsp70 activator, S1P4 antagonist, S1P3 antag, S1P4 ag)
CCCCOC(=O)CCc1c(C)n[nH]c1C	HSF1 activator 63 (no result: Hsp70 activator)
N#Cc1c(NC(=O)CSc2nnc(-c3ccccc3)o2)sc2c1CCCC2	HSF1 activator 76 (no result: S1P3 antag)
CC(C)c1ccc(CNc2ccc([N+](=O)[O-])cn2)cc1	HSF1 activator 71.4
Cc1cc(C(=O)CN2C(=O)C(=O)N(Cc3ccccc3)C2=O)c(C)n1-c1ccc2c(c1)OCCO2	HSF1 inh -70
Cc1ccc(OCC(=O)N2CCc3ccccc3C2)c(C)c1	none (no result: Hsp70 activator, S1P4 antagonist, S1P3 antag, S1P4 ag)
COc1cccc(NC(=O)CSc2c3c(nc4ccccc24)CCCC3)c1	HSF1 activator 62
O=C(Nc1ccccc1Cl)c1ccc(-c2ccccn2)s1	HSF1 activator 68 (no result: Hsp70 activator)
CCOC(=O)C1CCN(S(=O)(=O)c2c(Cl)ccc3nonc23)CC1	HSF1 activator 197 (no result: Hsp70 activator, S1P4 antagonist, S1P3 antag, S1P4 ag)
O=[N+]([O-])c1cc(Cl)ccc1NCCNS(=O)(=O)c1ccccc1	HSF1 activator 55
Cc1ccc(OCc2ccc(C(=O)Nc3nccs3)o2)cc1	HSF1 activator 60
CCC(C)C(NC(=O)/C(=C\c1ccccc1)NC(=O)c1ccc(OC)cc1)C(=O)O (stereo not given)	none
COc1ccc(NC(=O)c2c(NC(=O)CNCc3ccco3)sc3c2CCC3)c(OC)c1	S1P3 antag 70.1
CC(=O)Oc1ccc(-c2cccc(C(=O)OCC(=O)N(C)c3ccccc3)c2)cc1	HSF1 activator 90
COc1ccc(NC(=O)CSCC(=O)Nc2nnc(C)s2)cc1	none (no result: Hsp70 activator, S1P4 antagonist, S1P3 antag, S1P4 ag)
COC(=O)c1cccc(NC(=O)CCSc2ccc(Cl)cc2)c1C	none (no result: S1P3 antag)
O=[N+]([O-])c1ccccc1/C=C/c1ccc2ccccc2n1	HSF1 activator 97.9 (no result: Hsp70 activator, S1P4 antagonist, S1P3 antag, S1P4 ag)
COc1cccc2cc(C(=O)Nc3ccccc3C)/c(=N/NS(=O)(=O)c3ccccc3)oc12	none (no result: Hsp70 activator, S1P4 antagonist, S1P3 antag, S1P4 ag)
Cc1ccc(OCC(COCc2ccccc2)NC(C)C)cc1 (stereo not given)	none (no result: Hsp70 activator, S1P4 antagonist, S1P3 antag, S1P4 ag)
CCOc1ccc2nc(NC(=O)c3cnccn3)sc2c1	HSF1 activator 99
CCN1CCN(C(=O)c2ccc(CSc3ccc(C)cc3)cc2)CC1	none (no result: S1P3 antag)
CCOC(=O)Cc1csc(NC(=O)NC2(C(F)(F)F)Oc3ccc(Cl)cc3O2)n1 (stereo not given)	none (no result: S1P3 antag)
CC(Sc1nc2ccccc2s1)C(=O)Nc1nnc(C(C)C)s1 (stereo not given)	HSF1 inh -63.1 (no result: S1P3 antag)
O=C(COC(=O)C1CCCCC1)Nc1ccccc1OC(F)F	none
CCn1c(S(=O)(=O)O)nc2ccccc21	HSF1 inh -69.0 (no result: Hsp70 activator)
CCOC(=O)c1cn(CC)c2cc(Cl)c([N+](=O)[O-])cc2c1=O	none
O=[N+]([O-])c1ccccc1CCc1cnc(Cl)s1	HSF1 inh -63 (no result: Hsp70 activator, S1P4 antagonist, S1P3 antag, S1P4 ag)
COCCCN(Cc1ccco1)C(=O)CSc1nc2ncccc2[nH]1	HSF1 inh -55 (no result: Hsp70 activator, S1P4 antagonist, S1P3 antag, S1P4 ag)
CCc1cc(C(=O)c2ccc(OC)cc2)c(N)s1	HSF1 activator 59.0 (no result: Hsp70 activator)
Cc1ccc(C(=O)OCC(=O)NC2CCCC2)cc1C	none (no result: Hsp70 activator, S1P4 antagonist, S1P3 antag, S1P4 ag)
O=C(/C=C/c1cccnc1)c1ccc(NC(=O)c2cccc(Br)c2)cc1	none (no result: S1P3 antag)
COc1cc(OC)cc(C(=O)N2CCN(S(C)(=O)=O)CC2)c1	HSF1 inh -82
Cc1cc(C(F)F)n2nc(C(=O)Nc3cccc(C(F)(F)F)c3)nc2n1	HSF1 activator 80.7
Cn1c(SCc2cccc(C(F)(F)F)c2)nnc1-c1ccco1	HSF1 activator 59
CN1CCN(CC(=O)n2c3c(c4ccccc42)CCCC3)CC1	HSF1 inh -64
O=c1c(-c2nc3ccccc3s2)cccn1Cc1ccc(Cl)c(Cl)c1	HSF1 activator 52.5 (no result: S1P3 antag)
Cc1cc(C)n(CC(O)COc2ccc(Cl)cc2)n1 (stereo not given)	HSF1 activator 50 (no result: Hsp70 activator, S1P4 antagonist, S1P3 antag, S1P4 ag)
C=C1CCC[C@]2(C)C[C@H]3OC(=O)C(CNC(C)CC)[C@H]3CC12 (stereo not given in full)	none (no result: Hsp70 activator, S1P4 antagonist, S1P3 antag, S1P4 ag)
O=C(CSc1nnc(CCc2ccccc2)n1-c1ccc(Cl)cc1)c1ccccc1	HSF1 inh -60
O=P(O)(CCCCP(=O)(O)CCc1ccccc1)CCc1ccccc1	none (no result: Hsp70 activator, HSF1 inh, S1P4 antagonist, HSF1 activator, S1P4 ag)
Cc1nn(C)c(Cl)c1C(N)=O	none
O=C(CCS(=O)(=O)c1ccccc1)Nc1cccc(-c2nc3ccccc3s2)c1	none

Bioassay records: PubChem BioAssay, several laboratories
